Only a selection was taken, and the strongest signals are over-represented in it overall.
Experiments:
Assay in all cases: glycan array binding signal (z-score within array); higher = stronger binding
Conditions in all cases: glycan notation: IUPAC condensed, linker removed
[1] = target: 3dGal(b1-3)[Fuc(a1-4)]Glc
In short: (§1)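 Columns mapping to the same glycan were averaged after glycan names were converted to IUPAC-condensed notation. The data come from 3228 arrays in the Consortium for Functional Glycomics database, limited to those with an available protein sequence. Binding is reported as a within-array Z-score averaged across arrays of one protein sequence and across linkers.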

[2] = target: Fuc(a1-3)[3dGal(b1-4)]Glc
In short: as §1

[3] = target: Fuc(a1-3)[Gal(b1-4)]GlcNAc(b1-3)Gal(b1-4)Glc
In short: as §1

[4] = target: Fuc(a1-3)[Gal6S(b1-4)]GlcNAc(b1-3)Gal(b1-4)Glc
In short: as §1

Gal(a1-6)Glc = target: Gal(a1-6)Glc
In short: as §1

Gal(b1-4)Glc = target: Gal(b1-4)Glc
In short: as §1

[5] = target: Gal(b1-4)GlcNAc(b1-2)Man(a1-3)[Man(a1-6)]Man(b1-4)GlcNAc(b1-4)GlcNAc
In short: as §1

[6] = target: Gal(b1-4)GlcNAc(b1-3)[Fuc(a1-3)[Gal(b1-4)]GlcNAc(b1-6)]Gal(b1-4)Glc
In short: as §1

Glc(a1-3)Glc = target: Glc(a1-3)Glc
In short: as §1

[7] = target: Glc(a1-4)Glc(a1-4)Glc(a1-4)Glc(a1-4)Glc(a1-4)Glc(a1-4)Glc(a1-4)Glc
In short: as §1

[8] = target: Glc(a1-4)Glc(a1-4)Glc(a1-4)Glc(a1-4)Glc(a1-4)Glc(a1-4)Glc(a1-4)Glc(a1-4)Glc(a1-4)Glc
In short: as §1

[9] = target: Glc(a1-4)Glc(a1-4)Glc(a1-4)Glc(a1-4)Glc(a1-4)Glc(a1-4)Glc(a1-4)Glc(a1-4)Glc(a1-4)Glc(a1-4)Glc(a1-4)Glc
In short: as §1

[10] = target: Glc(a1-4)Glc(a1-4)Glc(a1-4)Glc(a1-4)Glc(a1-4)Glc(a1-4)Glc(a1-4)Glc(a1-4)Glc(a1-4)Glc(a1-4)Glc(a1-4)Glc(a1-4)Glc
In short: as §1

Glc(a1-6)Glc(a1-6)Glc = target: Glc(a1-6)Glc(a1-6)Glc
In short: as §1

[11] = target: Glc(b1-3)Glc(b1-3)Glc(b1-3)Glc
In short: as §1

Glc(b1-6)Glc = target: Glc(b1-6)Glc
In short: as §1

GlcA(b1-3)Gal(b1-4)Glc = target: GlcA(b1-3)Gal(b1-4)Glc
In short: as §1

[12] = target: GlcNAc(b1-2)[GlcNAc(b1-4)]Man(a1-3)[GlcNAc(b1-2)[GlcNAc(b1-4)][GlcNAc(b1-6)]Man(a1-6)][GlcNAc(b1-4)]Man(b1-4)GlcNAc(b1-4)GlcNAc
In short: as §1

[13] = target: GlcNAc(b1-3)[GlcNAc(b1-6)]Gal
In short: as §1

[14] = target: GlcNAc(b1-4)GlcNAc(b1-4)GlcNAc(b1-4)GlcNAc(b1-4)GlcNAc(b1-4)GlcNAc
In short: as §1

[15] = target: Kdn(a2-3)Gal(b1-3)GlcNAc(b1-3)Gal(b1-4)Glc
In short: as §1

[16] = target: Kdn(a2-3)Gal(b1-4)[Fuc(a1-3)]GlcNAc(b1-3)Gal
In short: as §1

Man(a1-3)Man = target: Man(a1-3)Man
In short: as §1

Man(a1-3)Man(b1-4)GlcNAc = target: Man(a1-3)Man(b1-4)GlcNAc
In short: as §1

[17] = target: Man(b1-4)Man(b1-4)Man(b1-4)Man(b1-4)Man(b1-4)Man
In short: as §1

[18] = target: Neu5Ac(a2-3)Gal(b1-3)GlcNAc(b1-3)[Fuc(a1-3)[Gal(b1-4)]GlcNAc(b1-6)]Gal(b1-4)Glc
In short: as §1

Neu5Ac(a2-3)Gal(b1-4)Glc = target: Neu5Ac(a2-3)Gal(b1-4)Glc
In short: as §1

[19] = target: Neu5Ac(a2-3)Gal(b1-4)[Fuc(a1-3)]GlcNAc(b1-6)Gal(b1-4)Glc
In short: as §1

[20] = target: Neu5Ac(a2-3)Gal6S(b1-4)[Fuc(a1-3)]GlcNAc(b1-3)Gal(b1-4)Glc
In short: as §1

[21] = target: Neu5Ac(a2-6)Gal(b1-3)GlcNAc(b1-3)[Fuc(a1-3)[Gal(b1-4)]GlcNAc(b1-6)]Gal(b1-4)Glc
In short: as §1

[22] = target: Neu5Ac(a2-8)Neu5Ac(a2-8)Neu5Ac(a2-3)Gal(b1-4)Glc
In short: as §1

[23] = target: Neu5Ac9Me(a2-3)Gal(b1-4)Glc
In short: as §1

[24] = target: Neu5Gc(a2-6)Gal(b1-4)GlcNAc(b1-2)Man(a1-3)[Neu5Gc(a2-6)Gal(b1-4)GlcNAc(b1-2)Man(a1-6)]Man(b1-4)GlcNAc(b1-4)GlcNAc
In short: as §1

[25] = target: Xyl(b1-2)[Man(a1-3)][Man(a1-6)]Man(b1-4)GlcNAc(b1-4)[Fuc(a1-3)]GlcNAc
In short: as §1

[26] = target: Ara(a1-5)Ara(a1-5)Ara(a1-5)Ara(a1-5)Ara(a1-5)Ara
In short: as §1

[27] = target: Fuc(a1-2)Gal(b1-3)GlcNAc(b1-3)Gal(b1-4)Glc
In short: as §1

[28] = target: Gal(b1-3)GlcNAc(b1-3)[Gal(b1-4)GlcNAc(b1-6)]Gal(b1-4)Glc
In short: as §1

[29] = target: Gal(b1-4)GlcNAc(b1-3)[Gal(b1-4)GlcNAc(b1-6)]Gal(b1-4)GlcNAc(b1-3)[Gal(b1-4)GlcNAc(b1-6)]Gal(b1-4)GlcNAc(b1-3)[Gal(b1-4)GlcNAc(b1-6)]Gal(b1-4)GlcNAc(b1-3)[Gal(b1-4)GlcNAc(b1-6)]Gal(b1-4)GlcNAc(b1-3)Gal(b1-4)Glc
In short: as §1

[30] = target: Gal3S(b1-3)[Fuc(a1-4)]GlcNAc(b1-3)Gal(b1-4)Glc
In short: as §1

[31] = target: Gal3S(b1-4)GlcNAc(b1-3)Gal
In short: as §1

[32] = target: Glc(a1-2)Glc(a1-3)Glc(a1-3)Man(a1-2)Man(a1-2)Man(a1-3)[Man(a1-3)[Man(a1-6)]Man(a1-6)]Man(b1-4)GlcNAc
In short: as §1

[33] = target: Glc(a1-3)Glc(a1-3)Man(a1-2)Man(a1-2)Man(a1-3)[Man(a1-3)[Man(a1-6)]Man(a1-6)]Man(b1-4)GlcNAc
In short: as §1

[34] = target: Glc(a1-3)Man(a1-2)Man(a1-2)Man(a1-3)[Man(a1-2)Man(a1-3)[Man(a1-2)Man(a1-6)]Man(a1-6)]Man(b1-4)GlcNAc(b1-4)GlcNAc
In short: as §1

Glc(a1-6)Glc = target: Glc(a1-6)Glc
In short: as §1

[35] = target: Glc(a1-6)Glc(a1-6)Glc(a1-6)Glc
In short: as §1

[36] = target: Glc(a1-6)Glc(a1-6)Glc(a1-6)Glc(a1-6)Glc
In short: as §1

[37] = target: Glc(a1-6)Glc(a1-6)Glc(a1-6)Glc(a1-6)Glc(a1-6)Glc
In short: as §1

[38] = target: Glc(b1-4)Glc(b1-4)Glc(b1-4)Glc(b1-4)Glc(b1-4)Glc
In short: as §1

GlcA3S(b1-3)Gal = target: GlcA3S(b1-3)Gal
In short: as §1

[39] = target: GlcNAc(b1-3)[GlcNAc(b1-6)]Gal(b1-4)GlcNAc(b1-3)[GlcNAc(b1-6)]Gal(b1-4)GlcNAc(b1-3)Gal(b1-4)Glc
In short: as §1

[40] = target: HexA(a1-3)GalNAc6S(b1-4)GlcA(b1-3)GalNAc6S
In short: as §1

Man(a1-2)Man = target: Man(a1-2)Man
In short: as §1

[41] = target: Man(a1-3)[Man(a1-6)]Man(b1-4)GlcNAc(b1-4)GlcNAc
In short: as §1

Man(b1-4)GlcNAc = target: Man(b1-4)GlcNAc
In short: as §1

[42] = target: Man6P(a1-3)Man(a1-3)Man(a1-3)Man(a1-2)Man
In short: as §1

[43] = target: Neu5Ac(a2-3)Gal(b1-3)GalNAc(b1-4)[Neu5Ac(a2-3)]Gal(b1-4)Glc
In short: as §1

[44] = target: Neu5Ac(a2-3)Gal(b1-3)[Fuc(a1-4)]GlcNAc
In short: as §1

[45] = target: Neu5Ac(a2-3)Gal(b1-3)[Fuc(a1-4)]GlcNAc(b1-3)Gal(b1-4)Glc
In short: as §1

Neu5Ac(a2-8)Neu5Ac = target: Neu5Ac(a2-8)Neu5Ac
In short: as §1

[46] = target: Neu5Ac9Ac(a2-6)Gal(b1-4)GlcNAc
In short: as §1

B1: ZG16p (Homo sapiens), O60844 (protein)
chain: ARSSSYSGEYGGGGGKRFSHSGNQLDGPITALRVRVNTYYIVGLQVRYGKVWSDYVGGRNGDLEEIFLHPGESVIQVSGKYKWYLKKLLFVTDKGRYLSFGKDSGTSFNAVPLHPNTVLRFISGRSGSLIDAIGLHWDVYPSSCSRC
- glycan array binding signal (z-score) [1]: -0.327
- glycan array binding signal (z-score) [2]: -0.025
- glycan array binding signal (z-score) [3]: -0.178
- glycan array binding signal (z-score) [4]: -0.328
- glycan array binding signal (z-score) (Gal(a1-6)Glc): -0.272
- glycan array binding signal (z-score) (Gal(b1-4)Glc): -0.133
- glycan array binding signal (z-score) [5]: -0.273
- glycan array binding signal (z-score) [6]: -0.328
- glycan array binding signal (z-score) (Glc(a1-3)Glc): 2.88
- glycan array binding signal (z-score) [7]: 1.93
- glycan array binding signal (z-score) [8]: 1.95
- glycan array binding signal (z-score) [9]: 4.4
- glycan array binding signal (z-score) [10]: 2.82
- glycan array binding signal (z-score) (Glc(a1-6)Glc(a1-6)Glc): 0.475
- glycan array binding signal (z-score) [11]: 0.797
- glycan array binding signal (z-score) (Glc(b1-6)Glc): 2.7
- glycan array binding signal (z-score) (GlcA(b1-3)Gal(b1-4)Glc): -0.328
- glycan array binding signal (z-score) [12]: -0.42
- glycan array binding signal (z-score) [13]: 0.435
- glycan array binding signal (z-score) [14]: -0.328
- glycan array binding signal (z-score) [15]: -0.328
- glycan array binding signal (z-score) [16]: -0.328
- glycan array binding signal (z-score) (Man(a1-3)Man): 2.78
- glycan array binding signal (z-score) (Man(a1-3)Man(b1-4)GlcNAc): 2.31
- glycan array binding signal (z-score) [17]: -0.328
- glycan array binding signal (z-score) [18]: -0.328
- glycan array binding signal (z-score) (Neu5Ac(a2-3)Gal(b1-4)Glc): -0.276
- glycan array binding signal (z-score) [19]: -0.328
- glycan array binding signal (z-score) [20]: -0.328
- glycan array binding signal (z-score) [21]: -0.328
- glycan array binding signal (z-score) [22]: -0.328
- glycan array binding signal (z-score) [23]: -0.328
- glycan array binding signal (z-score) [24]: -0.282
- glycan array binding signal (z-score) [25]: -0.369

B2: Malectin (Xenopus laevis), Q6INX3 (protein)
chain: SGLADKVIWAVNAGGESHVDVHGIHYRKDPLEGRVGRASDYGMKLPILRSNPEDQVLYQTERYNEDSFGYDIPIKEEGEYVLVLKFAEVYFAQSQQKVFDVRVNGHTVVKDLDIFDRVGHSTAHDEIIPISIKKGKLSVQGEVSTFTGKLSVEFVKGYYDNPKVCALFIMKGTADDVPMLQPHPGLE
- glycan array binding signal (z-score) [26]: -0.069
- glycan array binding signal (z-score) [27]: -0.068
- glycan array binding signal (z-score) [28]: -0.075
- glycan array binding signal (z-score) [29]: -0.066
- glycan array binding signal (z-score) [30]: -0.076
- glycan array binding signal (z-score) [31]: -0.076
- glycan array binding signal (z-score) [32]: 0.052
- glycan array binding signal (z-score) (Glc(a1-3)Glc): 0.041
- glycan array binding signal (z-score) [33]: 8.46
- glycan array binding signal (z-score) [34]: -0.171
- glycan array binding signal (z-score) (Glc(a1-6)Glc): -0.214
- glycan array binding signal (z-score) [35]: 0.133
- glycan array binding signal (z-score) [36]: 0.876
- glycan array binding signal (z-score) [37]: 1.32
- glycan array binding signal (z-score) [38]: -0.198
- glycan array binding signal (z-score) (GlcA3S(b1-3)Gal): -0.074
- glycan array binding signal (z-score) [39]: -0.076
- glycan array binding signal (z-score) [40]: -0.074
- glycan array binding signal (z-score) (Man(a1-2)Man): -0.076
- glycan array binding signal (z-score) [41]: -0.072
- glycan array binding signal (z-score) (Man(b1-4)GlcNAc): -0.075
- glycan array binding signal (z-score) [42]: -0.075
- glycan array binding signal (z-score) [43]: -0.076
- glycan array binding signal (z-score) [44]: -0.076
- glycan array binding signal (z-score) [45]: -0.076
- glycan array binding signal (z-score) (Neu5Ac(a2-8)Neu5Ac): -0.073
- glycan array binding signal (z-score) [46]: -0.073

Source: the supplement of paper PMC8728848
